Unmarked numbers belong to inactive results. Inconclusive results are not listed. Activity calls are given as the source filed them. The call rests on the fitted dose curve; in most records, active means well fitted curve in the direction sought with a large enough effect; inconclusive means small, poorly fitted or top-dose-only effect, or another doubt; inactive means no such curve, though single readings can be large; an effect the other way counts as inactive or inconclusive.

Assay [1] can be described thus: Validation qHTS assay for inhibitors of Activation Induced Cytidine Deaminase (AID): UDG Counterscreen signal (AID 1347427). Further: potency means the concentration at half of the fitted maximal effect. In a few lines:
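Fluorescence at 560 nm excitation, 665 nm emission reports UDG signal after 250 mM NaOH (2x) addition and 30 min. Enzymes (AID 1 uM, UDG 2 U/mL, at 4/3x) preincubated 10 min with compound, then 4 h with 4x 250 nM DJC20/DJC23 substrate at room temperature.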
(In general: qHTS replaces the single test concentration by a dilution series.)

The target of assay [2] is Single-stranded DNA cytosine deaminase (Homo sapiens) (UniProt Q9GZX7). As to the kind of experiment: Validation qHTS assay for inhibitors of Activation Induced Cytidine Deaminase (AID): AID signal (AID 1347429). Further: potency means the concentration at half of the fitted maximal effect. In short, it runs like this: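 AID+UDG coupled FRET deamination; cpds up to 114 uM final; DJC20/DJC23 substrate, 4 hr RT; NaOH stop, 30 min RT; read Ex 540/Em 590.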
Sequence of Single-stranded DNA cytosine deaminase (Homo sapiens) (Q9GZX7 whole entry, looked up): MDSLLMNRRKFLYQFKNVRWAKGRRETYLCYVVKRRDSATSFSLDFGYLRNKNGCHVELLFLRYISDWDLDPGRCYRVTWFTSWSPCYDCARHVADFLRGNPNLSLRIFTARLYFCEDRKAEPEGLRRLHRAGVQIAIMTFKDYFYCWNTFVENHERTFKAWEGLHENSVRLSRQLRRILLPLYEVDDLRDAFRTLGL

The nature of assay [3]: Primary qHTS for small molecule stabilizers of the endoplasmic reticulum resident proteome: Secreted ER Calcium Modulated Protein (SERCaMP) assay (AID 1508630). Further: on the % scale 0 is the no-effect control and ±100 the full control effect. In short, it runs like this: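 The SH-SY5Y reporter protocol was run at 3 concentrations up to 38.3 uM (primary) or 11 concentrations (follow-up): 16 h compound, 100 nM thapsigargin for 4 h, then extracellular luciferase luminescence.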

The nature of assay [4]: Primary qHTS for inhibitors of La Crosse Virus (LACV) - induced cell death in SH-SY5Y cells (AID 1508616).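 Further: top concentration of the series differs between compounds; 0% = infected DMSO wells and 100% = uninfected DMSO wells; higher means more rescue of cells from virus-induced death.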 In short, it runs like this: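 Cytopathicity rescue screen: compounds pinned onto SH-SY5Y cells, which are then infected with LACV (MOI 0.01) and held 6 days at 37C. Percent activity is scaled between infected DMSO control and uninfected DMSO control.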
Assay [5] deals with Calcium and integrin-binding protein 1 (Homo sapiens) (UniProt Q99828). As to the kind of experiment: Validation qHTS for Identification of Calcium Integrin Binding protein 1 (CIB1) Competitor (AID 1508618). Further: on the % scale 0 is the no-effect control and ±100 the full control effect. In a few lines:
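CIB1-GST (1 uM final) incubated 15 min at room temperature with compounds (up to 114 uM), then FITC-labelled alphaIIb peptide (100 nM) added. FP read (Ex 480/Em 540) after 15 min, pH 7.4 buffer containing 5 mM CaCl2.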

A short description of assay [6]: Cell Viability qHTS for small molecule stabilizers of the endoplasmic reticulum resident proteome (AID 1508629).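 Further: human SH-SY5Y neuroblastoma cells carrying the GLuc-SERCaMP reporter; compound exposure about 46 h in total before the viability read; on the % scale 0 is the no-effect control and ±100 the full control effect.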 To be noted: cell viability counter-screen, 100 nM thapsigargin for final 4 h.
The nature of assay [7]: Counterscreen qHTS for small molecule stabilizers of the endoplasmic reticulum resident proteome: GLuc-NoTag assay (AID 1508627). Further: potency means the concentration at half of the fitted maximal effect. In short, it runs like this:
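Secreted GLuc lacking the SERCaMP modification is measured in SH-SY5Y cells exposed to compound for 19 h and then to thapsigargin (100 nM, 4 h) to deplete ER calcium; hits retested at 11 concentrations, up to 76.6 uM.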
Background: Counterscreens check selectivity or assay interference.

Assay [8] is described as follows: Confirmatory qHTS for small molecule stabilizers of the endoplasmic reticulum resident proteome: Secreted ER Calcium Modulated Protein (SERCaMP) assay (AID 1508628). Further: nearly all actives have a fitted effect of over 40% in size. Further: potency means the concentration at half of the fitted maximal effect. In short, it runs like this: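 GLuc-SERCaMP-expressing SH-SY5Y cells, pretreated 16 h with compound, are challenged with thapsigargin to empty ER calcium stores; after 4 h, coelenterazine is added directly to the medium and luminescence is imaged.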

Assay [9] concerns the target Calcium and integrin-binding protein 1 (Homo sapiens) (UniProt Q99828). As to the kind of experiment: Primary qHTS for Identification of Calcium Integrin Binding Protein 1 (CIB1) Competitor (AID 1508620). Further: top concentration of the series differs between compounds; on the % scale 0 is the no-effect control and ±100 the full control effect. In short, it runs like this:
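Fluorescence polarization competition: CIB1-GST (1 uM final) preincubated with compound 15 min at room temperature, then FITC-labeled alphaIIb peptide (100 nM final) added for another 15 min. Polarization read at Ex 480/Em 540.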

For assay [10] the target is unchanged. As to the kind of experiment: Confirmatory qHTS for Identification of Calcium Integrin Binding Protein 1 (CIB1) Competitor (AID 1508617). Further: potency means the concentration at half of the fitted maximal effect; nearly all actives have a fitted effect of over 65% in size. Particulars: CIB1 binding competition assay, biochemical qHTS. In a few lines: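 Compounds at up to 114 uM final met 1 uM GST-tagged CIB1 for 15 min at room temperature (HEPES pH 7.4, 5 mM CaCl2). FITC-labelled alphaIIb peptide, 100 nM, added; polarization read after 15 min more.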

Sequence of Calcium and integrin-binding protein 1 (Homo sapiens) (Q99828 whole entry, looked up): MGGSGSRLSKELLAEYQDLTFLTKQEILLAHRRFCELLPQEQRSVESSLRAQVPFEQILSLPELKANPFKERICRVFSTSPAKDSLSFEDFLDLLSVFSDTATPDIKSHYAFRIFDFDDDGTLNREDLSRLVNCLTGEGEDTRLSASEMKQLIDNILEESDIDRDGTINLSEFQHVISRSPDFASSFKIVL

With `O=[N+]([O-])c1ccc2c(c1)S(=O)(=O)C=C2`, the Potency entry in assay [1], in assay [2] and in assay [3] was “inactive” throughout.
As to `O=C(CS)Nc1ccccc1`, the Potency result in [4] was “inactive”.
As to `C[N+](C)(CCCCCC[N+](C)(C)CCCN1C(=O)c2cccc3cccc(c23)C1=O)CCCN1C(=O)c2cccc3cccc(c23)C1=O`, the Potency result in assay [1], in assay [4] and in assay [3] was “inactive” in each case. Also, the Potency in assay [2] is 1.41 µM (active).
Regarding `CC(C)(C)c1ccc(S(=O)(=O)/C=C/C#N)cc1`, the Potency entry in assay [1], in [2] and in [3] was “inactive” throughout. Besides, in assay [5], the result was inactive.
For `NS(=O)(=O)C#Cc1ccccc1`, the Potency entry in [1], in [2] and in [3] was “inactive” in each case. Also, the outcome in assay [5] was inactive.
In the case of `COc1ccc2c(c1)CCC1C2CC[C@@]2(C)C1CC[C@@H]2NCCCCCCN1C(=O)CCC1=O` (some centres undefined), the Potency result in [1], in [2] and in assay [3] was “inactive” each time. Further, the result in assay [5] was inactive.
As for `O=C(c1ccc(Cl)cc1)N1CCN(c2ccc([N+](=O)[O-])c3ncccc23)CC1`, the Potency entry in assay [1] and in assay [2] was “inactive” in each case. The outcome in assay [5] was inactive. The max response in assay [6] is 3.83%.
For the compound `c1cnc2c(c1)ccc1cccnc12`, the Potency entry in assay [1] and in [3] was “inactive” throughout. Besides, in assay [5], the result was inactive.
Turning to `Fc1ccc(C(OCCCc2cnc[nH]2)c2ccc(F)cc2)cc1`, the Potency entry in [1], in assay [2], in assay [7] and in assay [3] was “inactive” throughout. Also, the result in [5] was inactive. Also, the max response in [6] was -7.37%.
As to `OC[C@H]1O[C@@H](n2cnc3c(NC4CCCCC4)ncnc32)[C@H](O)[C@@H]1O`, the Potency entry in [1], in assay [2] and in assay [3] was “inactive” throughout. Further, the result in assay [5] was inactive.
As to `Cn1ncc(S(=O)(=O)Cc2ccccc2)c(Br)c1=O`, the Potency entry in assay [1], in assay [2] and in [3] was “inactive” each time. The result in assay [5] was inactive.
As for `O=C(Nc1ccccc1)c1cc([N+](=O)[O-])ccc1Cl`, the Potency result in assay [1], in assay [2], in assay [7] and in assay [8] was “inactive” in each case. For the same compound, the result in [5] was inactive. Further, the max response in assay [6] is -26.2%.
For the compound `Ic1ccc(N2CCN(Cc3c[nH]c4ncccc34)CC2)cc1`, the Potency entry in assay [1], in [2], in assay [4] and in [3] was “inactive” throughout.
With `O=C1O/C(=C/Br)CCC1c1cccc2ccccc12` (centres undefined), the Potency result in assay [1], in assay [2] and in [3] was “inactive” throughout.
For the compound `CN(C)c1nc2c(Br)c(Br)c(Br)c(Br)c2[nH]1`, the Potency result in [2], in assay [4] and in [3] was “inactive” throughout.
On to `N=c1ccn2c(n1)O[C@H]1[C@H](O)[C@@H](CO)O[C@H]12`, for which the Potency entry in assay [1], in assay [2] and in assay [3] was “inactive” in each case. Moreover, the result in assay [5] was inactive.
`O=S(=O)(c1cccc2c(I)cccc12)N1CCCNCC1`: the Potency entry in assay [1] and in assay [2] was “inactive” throughout. Further, in [5], the outcome was inactive.
On to `N.N.N.N.N.N.N.N.N.N.N.N.N.N.O.O.[Ru+4].[Ru+5].[Ru+5]`, for which the Potency was 39.8 µM (active) in assay [1], 7.08 µM (active) in [7] and 7.08 µM (active) in assay [8]. For the same compound, in [4], the Potency entry is “inactive”.
Take `CC(=O)/C=C1\C(=O)N(C)c2ccccc21`: the Potency entry in assay [1], in assay [2] and in assay [3] was “inactive” throughout. For the same compound, the outcome in [5] was inactive.
Regarding `CCCCCCCCCCCCCCCCCC(=O)O`, in assay [4], the Potency result is “inactive”.
`CCOC(=O)C1=C(C)NC(C)=C(C(=O)OCC)C1c1c(F)c(F)c(F)c(F)c1F`: the Potency result in assay [2], in [4] and in assay [3] was “inactive” throughout.
As to `Cn1c(=O)c2[nH]c(-c3ccccc3)nc2n(C)c1=O`, the Potency entry in [1], in assay [2] and in assay [3] was “inactive” throughout.
As to `CCCCC#Cc1nc(NC)c2ncn([C@@H]3O[C@H](CO)[C@@H](O)[C@H]3O)c2n1`, the Potency result in [1], in [2] and in assay [3] was “inactive” in each case. Besides, the result in assay [5] was inactive.
As to `CCOC(=O)N1CCN(/[N+]([O-])=N/Oc2ccc([N+](=O)[O-])cc2[N+](=O)[O-])CC1`, the Potency result in [1], in assay [2] and in assay [3] was “inactive” in each case.
Consider `COC1=C(OC)C(=O)c2ccccc2C1=O`, for which, in assay [2], the Potency is 50.1 µM (active). The Potency entry in assay [4] was “inactive”. For the same compound, the outcome in assay [5] was inactive.
Consider `Nc1ccc(C(=O)O)c(O)c1`, for which the Potency entry in assay [4] and in assay [9] was “inactive” in each case.
`NCCO`: the Potency entry in [4], in assay [9] and in [7] was “inactive” throughout.
Turning to `O=c1cc(-c2ccccc2)oc2ccccc12`, the Potency result in assay [4] and in assay [9] was “inactive” each time.
`COc1cc2c3cc1Oc1cc(ccc1O)C[C@@H]1c4c(cc(OC)c(O)c4Oc4ccc(cc4)C[C@@H]3N(C)CC2)CC[N+]1(C)C`: the Potency entry in assay [4] and in [9] was “inactive” throughout.
With `CC(C(=O)O)c1ccc2c(c1)[nH]c1ccc(Cl)cc12` (centres undefined), the Potency entry in assay [4] and in assay [9] was “inactive” each time.
Consider `N=C(N)N`, for which the Potency entry in assay [4] and in assay [9] was “inactive” in each case.
In the case of `CC1(C)S[C@@H]2[C@H](NC(=O)[C@H](N)c3ccccc3)C(=O)N2[C@H]1C(=O)O`, in assay [4], the Potency result was “inactive”.
Take `Nc1ccc(O)c([N+](=O)[O-])c1`: the Potency entry in [4] is “inactive”. Further, the Potency in assay [10] is 50.1 µM (active).
With `CC(C(=O)O)c1ccc(C(=O)c2ccccc2)s1` (centres undefined), the Potency result in [4] and in assay [9] was “inactive” in each case.
Regarding `CC(C)OC(=O)c1cc(C(=O)OC(C)C)cc([N+](=O)[O-])c1`, the Potency entry in assay [4], in assay [9] and in assay [7] was “inactive” throughout.
Take `CC(C)NCC(O)COc1cccc2ccccc12` (centres undefined): the Potency result in assay [4] was “inactive”. In assay [5], the outcome was inactive.
For the compound `Cc1ccc(C(=O)c2ccc(CC(=O)O)n2C)cc1`, the Potency entry in assay [4] and in assay [9] was “inactive” throughout.

The record behind these values is PubChem BioAssay (NCATS).
